Hits are enriched below; roughly 7.6% of the tested compounds scored in any of these assays.
BRCA1 expr act: activators of BRCA1 expression; Potency, µM (series often up to 46.1 µM), inactives show at the top dose activation, usual class: activators; actives 1.1% (n = 380,000); MCF7-BRCA1-FFLuc reporter, luminescence, 48 h; response scale: scaled: vehicle 0%, 10 µM genistein 100%; AID 624202; note: potency is the fitted concentration of half-maximal effect; nearly all actives have a fitted effect of over 80% in size
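MCF7-BRCA1-FFLuc, 2000 cells/well; 2 h attach, 37 °C/5% CO2; compound 48 h; luciferase substrate 15 min; luminescence end-point. Norm. to genistein 10 microM max activation and DMSO; concentration-response curves fitted.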
Gal4-VP16 FLuc: counter-screen for ROR gamma inhibitors: Gal4-VP16 reporter | Drosophila S2 Gal4-VP16 UAS-luciferase, luminescence, 20 h | Potency, µM (highest dose often 53.6 µM), inactives show at the highest dose activity, negative = inhibition, usual class: inhibitors | actives 3.5% (n = 310,000);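 note: Gal4-VP16 expression switched on by copper sulfate through the metallothionein promoter; potency is the fitted concentration of half-maximal effect; % is set by controls: 0 for no effect and ±100 for the full control effect; nearly all actives have a fitted effect of over 50% in size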
Giardia kill: Giardia lamblia killing; activity change, % at 7.66 µM, hits read low; AID 540267; Giardia lamblia trophozoite viability; actives 0.15% (n = 340,000); in the data active = activity change below about -80%; inconclusive = between about -30% and that limit;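 note: parasites exposed to compound for two days anaerobically before the ATP read; % is set by controls: 0 for no effect and ±100 for the full control effect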
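Compounds were tested on trophozoites seeded at 100 cells/well and held 48 hrs at 37 deg C anaerobically. An ATP-based luminescent kit measured the remaining live cells.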
p53 reactivation: restores transcriptional activity of mutant p53 | Potency, µM (series often up to 92.2 µM), for the others: top-dose activity change, positive = activation, usual class: activators | H1299 p53-A138V BP100-luciferase reporter, luminescence, 24 h | actives 0.063% (n = 320,000); note: potency is the fitted concentration of half-maximal effect; % of control where 0% means no effect; nearly all actives have a fitted effect of over 45% in size
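H1299 (p53-null), stable ts p53-A138V + BP100-Luc; 1000 cells/well, Opti-MEM/10% FBS; cpd 4 pt, 1:5; 24 h, 37 deg C, 5% CO2; detection reagent 10 min RT; luminescence.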
ELG1 DNA repair: ELG1-dependent DNA repair inhibition. HEK293T ELG1-luciferase reporter, luminescence, 16 h; DNA damage induced by 5-fluorouridine. Potency, µM (doses to about 46.1 µM), inactives show at the highest dose activity change, negative = inhibition, hits mostly inhibitors. actives 2.3% (n = 330,000); note: potency is the fitted concentration of half-maximal effect; % is set by controls: 0 for no effect and ±100 for the full control effect; nearly all actives have a fitted effect of over 55% in size
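5-Fluorouridine DNA damage + compound/DMSO, 2,000 cells/well, 16 h, 37 °C/5% CO2. ONE-Glo, 30 min RT, luminescence. Readout = decrease in reporter signal.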
RORg inh: blocks mouse ROR gamma transcriptional activity; actives 5.4% (n = 310,000); AID 2551; Drosophila S2 Gal4-RORgamma UAS-luciferase reporter, 20 h; Potency, µM (series often up to 53.6 µM), for inactives: at the highest dose activity change, negative = inhibition, most hits filed as inhibitors; note: potency is the fitted concentration of half-maximal effect; % is set by controls: 0 for no effect and ±100 for the full control effect; nearly all actives have a fitted effect of over 60% in size
Target sequence (P51450 whole entry, looked up, the tested form may be a part): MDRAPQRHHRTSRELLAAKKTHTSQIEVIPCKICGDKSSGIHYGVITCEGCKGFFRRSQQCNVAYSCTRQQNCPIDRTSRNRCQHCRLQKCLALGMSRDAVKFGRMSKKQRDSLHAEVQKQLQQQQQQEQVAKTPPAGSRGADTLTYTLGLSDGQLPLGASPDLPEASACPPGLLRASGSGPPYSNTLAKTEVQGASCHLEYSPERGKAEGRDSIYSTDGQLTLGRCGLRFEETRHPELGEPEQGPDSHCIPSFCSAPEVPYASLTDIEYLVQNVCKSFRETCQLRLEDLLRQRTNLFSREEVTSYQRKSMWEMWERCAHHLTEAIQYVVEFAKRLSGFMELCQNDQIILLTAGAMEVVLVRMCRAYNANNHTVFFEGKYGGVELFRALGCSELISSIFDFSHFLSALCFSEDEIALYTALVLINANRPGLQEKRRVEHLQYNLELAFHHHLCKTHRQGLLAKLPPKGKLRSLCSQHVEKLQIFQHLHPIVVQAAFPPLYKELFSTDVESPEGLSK
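Using a luciferase readout, inhibitors were identified by reduced reporter activity in Drosophila cells coexpressing a copper-inducible Gal4–ROR gamma fusion and UAS-driven Photinus luciferase, incubated 20 hr after 700 uM copper sulfate.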
Numbers without * were called inactive. Unless noted, calls come from the whole dose curve; as a rule, active = well fitted curve in the direction sought with a large enough effect; inconclusive = small, poorly fitted or top-dose-only effect, or another doubt; inactive = no such curve, though single readings can be large; an effect the other way counts as inactive or inconclusive.

Results for Cc1c(NC(=O)/C(C#N)=C/c2ccc(-c3ccc(Cl)cc3)o2)c(=O)n(-c2ccccc2)n1C ?
BRCA1 expr act: -39.8%; Gal4-VP16 FLuc: inconclusive; Giardia kill: 1.4; p53 reactivation: -20.4%; ELG1 DNA repair: 16.4µM*; RORg inh: inconclusive

Results for N/C(CS(=O)(=O)c1ccccc1)=N\OC(=O)c1ccc(F)cc1 ?
BRCA1 expr act: 11.2µM*; Gal4-VP16 FLuc: 25.9%; Giardia kill: -7.2; p53 reactivation: inconclusive; ELG1 DNA repair: inconclusive; RORg inh: 27.0%

Results for CCCC(=O)N1CCN(c2ccc(NC(=S)NC(=O)CC)cc2)CC1 ?
BRCA1 expr act: -16.3%; Gal4-VP16 FLuc: -8.0%; Giardia kill: -9.5; p53 reactivation: 0.5%; ELG1 DNA repair: -11.2%; RORg inh: inconclusive

What do the screens show for `CCOC(=O)c1c(NC(=S)NCC2CCCO2)sc(C)c1C` (configuration not stated)?
BRCA1 expr act: -22.1%; Gal4-VP16 FLuc: 4.47µM*; Giardia kill: 4.4; p53 reactivation: -2.3%; ELG1 DNA repair: 4.6%; RORg inh: 1.58µM*

Results for Cc1ccc(N=CNc2ccc(C)cc2C)c(C)c1 ?
BRCA1 expr act: 0.0%; Gal4-VP16 FLuc: 0.5%; Giardia kill: 20.1; p53 reactivation: 2.2%; ELG1 DNA repair: -6.0%; RORg inh: 8.6%

Results for O=C1C2C3c4ccccc4C(c4ccccc43)[C@@H]2C(=O)N1c1ccccn1 (some centres not stated) ?
BRCA1 expr act: 0.5%; Gal4-VP16 FLuc: -4.5%; Giardia kill: 0.3; p53 reactivation: -4.2%; ELG1 DNA repair: -27.7%; RORg inh: -13.3%

What do the screens show for `O=C(NCCc1ccccc1)c1ccc2[nH]c(=O)c(=O)[nH]c2c1`?
BRCA1 expr act: -0.6%; Gal4-VP16 FLuc: -8.7%; Giardia kill: inconclusive; p53 reactivation: 3.7%; ELG1 DNA repair: 0.8%; RORg inh: -1.3%

Results for CCCCCc1cc(=O)oc2c(C(CCN(CC)CC)c3ccc(OC)cc3)c(OC)cc(OC)c12 (configuration not stated) ?
BRCA1 expr act: -60.8%; Gal4-VP16 FLuc: 8.91µM*; Giardia kill: -15.8; p53 reactivation: 3.9%; ELG1 DNA repair: -14.3%; RORg inh: inconclusive

Results for CN(C)c1cccc(C(=O)OCc2cc(=O)oc3cc(O)ccc23)c1 ?
BRCA1 expr act: -45.3%; Gal4-VP16 FLuc: inconclusive; Giardia kill: -11.4; p53 reactivation: 9.4%; ELG1 DNA repair: 9.8%; RORg inh: 8.91µM*

What do the screens show for `Cc1ccc(NC(=S)NC(=O)Cc2ccccc2)c(O)c1`?
BRCA1 expr act: -44.1%; Gal4-VP16 FLuc: inconclusive; Giardia kill: 1.4; ELG1 DNA repair: 22.7%; RORg inh: 20µM*

What do the screens show for `CN(N=O)c1ccc(/C=C/c2ccccc2)cc1`?
BRCA1 expr act: 5.62µM*

What do the screens show for `COc1cc(CCC(=O)Nc2sccc2C#N)cc(OC)c1OC`?
BRCA1 expr act: -9.5%; Gal4-VP16 FLuc: 12.1%; Giardia kill: 16.5; p53 reactivation: -4.3%; ELG1 DNA repair: 23.1µM*; RORg inh: inconclusive

What do the screens show for `COCCN(C(=O)c1cc(OC)c(OC)c(OC)c1)c1c(N)n(Cc2ccccc2)c(=O)[nH]c1=O`?
BRCA1 expr act: 31.0%; Gal4-VP16 FLuc: 10.2%; Giardia kill: 0.6; p53 reactivation: 4.7%; ELG1 DNA repair: 10.7%; RORg inh: 10.5%

What do the screens show for `Cc1cc(C)c(NC(=O)CCS(=O)(=O)c2cc3c(cc2Cl)NC(=O)CO3)c(C)c1`?
BRCA1 expr act: -2.8%
